From PubChem
Abeta yeast res: A-beta toxicity reversal in yeast | actives 0.063% (n = 410,000) | Potency, µM (doses to about 46.1 µM), usual class: activators | yeast expressing A-beta42, growth rescue, OD600, 48 h; response scale: 0% DMSO, 100% iron-clioquinol control; further: nearly all actives have a fitted effect of over 55% in size
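Yeast growth medium received pinned compounds, then yeast cells expressing toxic A-beta were added; plates incubated at 30 C for 48 hr. Growth read as absorbance at 600 nm, normalized to DMSO and equimolar FeCl3 plus clioquinol controls.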
FUS suppressor: FUS proteinopathy suppression in yeast | Potency, µM (highest dose often 76.6 µM), hits mostly activators | S. cerevisiae FUS-expressing, growth rescue, OD600, 24 h | actives 0.24% (n = 390,000);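 further: plate controls were DMSO vehicle for no effect and reference control for full effect; nearly all actives have a fitted effect of over 55% in size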
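Quantitative HTS measuring growth restoration of FUS-toxic yeast. Galactose-induced cells (OD 0.005) were exposed 24hr at 30C to compounds at several concentrations, then absorbance at 600 nm was recorded.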
TDP43 rescue: TDP-43 toxicity inhibition in yeast. AID 652104. Potency, µM (highest dose often 46.1 µM), for the others: at the highest dose growth rescue (activation), most hits filed as activators. actives 1.8% (n = 410,000). TDP-43 expressing yeast growth rescue, BacTiter-Glo, 24 h; further: % of control where 0% means no effect; nearly all actives have a fitted effect of over 50% in size
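Galactose-induced TDP-43 yeast, OD600=0.02, compound pinned; 24 hr, 30 deg C; BacTiter-Glo luminescence for growth. Inhibitors of TDP-43 toxicity read as activators.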
Mito fusion act: inhibitors of mitochondrial division or activators of mitochondrial fusion. Potency, µM (series often up to 46.1 µM), for inactives: at the highest dose growth rescue (activation), hits mostly activators. actives 0.23% (n = 320,000). S. cerevisiae fusion-defective mutant growth rescue, CellTiterGlo 48 h; further: % of control where 0% means no effect; nearly all actives have a fitted effect of over 45% in size
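S. cerevisiae fusion-defective temperature-sensitive mutants (e.g. fzo1-1, mgm1-5) grown 48 h at 37C in YPEG (ethanol/glycerol non-fermentable) medium with 23 nl compound per well; growth rescue read as CellTiterGlo luminescence.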
aSyn yeast inh: rescues yeast growth from alpha-synuclein toxicity; Potency, µM (doses to about 46.1 µM), without a hit: at the top dose growth rescue (activation), most hits filed as activators; Yeast expressing alpha-synuclein, growth rescue, BacTiter-Glo, 24 h; actives 0.14% (n = 370,000); further: % of control where 0% means no effect; nearly all actives have a fitted effect of over 65% in size
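Galactose-induced alpha-syn yeast (OD600=0.02, raffinose-pregrown) + pinned cpd, 24 hr, 30 deg C; growth by BacTiter-Glo luminescence. Growth restoration scores as activation.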
An asterisk follows results filed as active; i = inactive; ? = inconclusive; nt = no result given; ! = not active in a repeat; [ ] = dose if it differs, or a comment. The list is not random: actives were taken first. Their share in the collection is about 2.2%. The call rests on the fitted dose curve; in most records, active means well fitted curve in the direction sought with a large enough effect; inconclusive means small, poorly fitted or top-dose-only effect, or another doubt; inactive means no such curve, though single readings can be large; an effect the other way counts as inactive or inconclusive. Potency means the concentration at half of the fitted maximal effect.

SMILES | Abeta yeast res | FUS suppressor | TDP43 rescue | Mito fusion act | aSyn yeast inh
O=C(NCCO)c1nc2ccccc2s1 | i | i | -5.7% | -0.8% | 0.8%
O=C(c1ccccc1)N1CCc2cc(CNS(=O)(=O)c3ccc(Cl)s3)ccc21 | i | i | 4.5% | nt | nt
CC(=O)Nc1ccc(C(=O)OCc2ccc(Br)cc2)cc1 | i | nt | 26.5% | 15.8µM* | -27.9%
Cc1ccc2nc(NNC(=O)c3ccc(S(=O)(=O)N4CCc5ccccc5C4)cc3)sc2c1 | i | ? | 8.91µM* | -0.6% | ?
O=C(NCc1ccc(F)cc1)c1cc2cccc3c2n1CCS3 | i | i | 14.1µM* | nt | nt
COc1ccccc1N1CCN(C(=O)c2ccc(-c3ccccc3)cc2)CC1 | i | i | 17.8µM* | 3.0% | 9.3%
COc1cccc(CNc2nc3cc(-c4ccc(OC)cc4C)sc3c(=O)n2C)c1 | i | i | 20µM* | nt | 17.3%
COc1ccc(/C=C2\SC(N3CCCCC3)=NC2=O)cc1OC | i | i | -3.0% | -4.4% | 0.7%
COc1ccc(/C=C(\C#N)C(=O)NC(C)c2ccccc2)cc1O (stereo unspecified) | ? | i | 20µM* | 2.9% | 26.6%
Cc1nc2nc(SCc3ccccc3)nn2c(C)c1C | i | i | ? | 9.7% | 10.2%
NC(=O)Cc1nc2scc(-c3ccccc3)c2c(=O)[nH]1 | i | i | -12.1% | -0.2% | -1.3%
CN(Cc1ccco1)S(=O)(=O)c1ccc2c(c1)CCN2C(=O)CC(C)(C)C | nt | i | nt | nt | nt
Cc1ccc(N2CCN(C(=O)NCc3noc4ccc(C)cc34)CC2)c(C)c1 | i | ? | 20µM* | nt | nt
CCc1ccccc1N(CC)C(=O)c1c(C)oc2ncnc(N3CCOCC3)c12 | i | i | 0.0% | nt | nt
COc1ccc(OC)c(NC(=O)c2nc(S(=O)(=O)Cc3ccc(F)cc3)ncc2Cl)c1 | i | i | 3.16µM* | nt | nt
CC(C)c1cc(C(C)C)c(S(=O)(=O)NC(c2ccccn2)C23CC2C3)c(C(C)C)c1 (stereo unspecified) | i | ? | 22.4µM* | nt | ?
CCOC(=O)N1CCN(c2nc(-c3ccc(F)cc3)cs2)CC1 | i | i | 20µM* | -1.2% | -17.4%
Cc1ccc(N(CC(=O)N2CCN(c3ccc(F)cc3)CC2)S(=O)(=O)c2c(C)noc2C)cc1 | ? | i | 15.8µM*! | 10.2% | 1.0%
CC(=O)Nc1ccc(C(=O)N2c3ccccc3N=C(c3ccc4c(c3)OCO4)C2C(=O)NCc2ccccc2)cc1 (stereo unspecified) | i | 12.6µM* | 7.4% | nt | -10.7%
Cn1nnc(NC(=S)NC(=O)c2ccc3ccccc3c2)n1 | i | i | ? | nt | -1.8%
Cc1cccc(-n2cnc3cc(C(=O)N4CCc5ccccc54)ccc32)c1 | i | nt | 12.6µM* | 7.2% | 24.4%
NC(=O)c1cc(C(=O)c2cccc(Cl)c2Cl)c[nH]1 | i | i | -5.8% | -6.1% | -0.3%
Cc1ccc(-c2nc(C)c(CCNC(=O)c3ccccc3Br)s2)cc1 | i | i | ? | nt | -1.8%
COc1ccc(-c2nc(C)c(CCNC(=O)c3ccccc3Br)s2)cc1OC | i | i | 11.2µM* | nt | nt
COc1ccc2c(c1)c1c(c(=O)n(-c3ccc(C)cc3)c(=O)n1CC(=O)N1CCCC1)n2C | i | i | 4.9% | nt | nt
SMILES | Abeta yeast res | FUS suppressor | TDP43 rescue | Mito fusion act | aSyn yeast inh
CCc1ccc(S(=O)(=O)c2nnn(-c3cccc(C)c3)c2N)cc1 | i | i | 22.4µM* | nt | nt
CC(CNC(=O)c1cc2ccccn2n1)c1ccccc1 (stereo unspecified) | i | i | 0.0% | nt | nt
CC1(C)SC2c3ccccc3C(=O)N2[C@@H]1C(=O)NC1CCCC1 (stereo partly specified) | i | i | 0.7% | 17.5% | -8.5%
O=C(Nc1nc(-c2ccc3c(c2)OCO3)cs1)C1COc2ccccc2O1 (stereo unspecified) | i | i | 11.2µM* | 21.0% | -0.5%
Cc1c(Cl)cccc1NS(=O)(=O)c1ccc(-c2cnc(C3CC3)o2)cc1 | i | ? | ? | nt | nt
OCc1cn(-c2ccccc2)nc1-c1cc2ccccc2o1 | i | i | 15.8µM* | 9.3% | 7.5%
O=C(c1cccc(F)c1F)N(Cc1ccccn1)CC1CCCO1 (stereo unspecified) | nt | i | nt | nt | nt
Clc1cccc(-n2ncc3c(NC4CCCCCC4)ncnc32)c1 | i | i | 35.5µM* | nt | nt
S=c1[nH]nc(-c2cc3ccccc3o2)n1Cc1ccccc1 | i | i | -13.8% | 14.1µM* | -13.0%
NC(=S)N/N=C/c1cccc(Br)c1 | i | i | 20µM* | 4.7% | 6.6%
CCc1nc2ccc(C(=O)Nc3cc(-c4ccccc4)ccc3OC)cn2c1N(CC)CCN(C)C | i | i | 8.9% | nt | -3.8%
O=C(NCCc1ccc(Cl)cc1)c1cnc2n(c1=O)CCS2 | i | i | 35.5µM* | 5.4% | 10.7%
COc1ccccc1Nc1nn2c(=O)c3ccc(C(=O)NCCc4ccccc4)cc3nc2s1 | i | i | 10.6% | nt | nt
OC(c1ccccc1)c1nc(-c2cccc(F)c2)cs1 (stereo unspecified) | i | i | ? | nt | 24.7%
Oc1ccccc1N1CCN(c2ncnc3scc(-c4ccccc4)c23)CC1 | i | ? | 17.8µM* | 5.1% | 26.4%
Cc1ccccc1C(=O)c1c[nH]c(C(=O)N2CCN(c3ccccc3F)CC2)c1 | i | i | 25.1µM* | 3.2% | 9.9%
Cc1ccc(-c2cnc(-c3ccncc3)o2)cc1 | i | i | 15.8µM* | -6.0% | 5.1%
Cc1c(C(=S)Nc2ccccc2)cnn1-c1ccc([N+](=O)[O-])cc1 | i | nt | 12.6µM* | -1.5% | 16.3%
Cc1ccc(S(=O)(=O)N2CCN(c3nc(-n4cncn4)nc4ccccc34)CC2)cc1 | nt | nt | nt | nt | 3.8%
CC12CCC(=O)C=C1CCC1C2C(O)CC2(C)C(c3csc(N)n3)CCC12 (stereo unspecified) | i | ? | -12.7% | nt | 2.0%
O=C(NNC(=S)NC(=O)c1ccco1)c1ccc(F)cc1 | i | i | ? | -22.4% | 29.7%
COc1ccc(/C=C2/C(=O)ON=C2C)cc1Br | i | i | -43.7% | 11.0% | -12.6%
Cc1ccc(-n2nnnc2C(Cl)c2nnnn2-c2ccc(C)cc2)cc1 | i | i | 3.55µM* | 6.5% | -46.6%
Cc1ccc(-c2csc3ncnc(N4CCN(S(=O)(=O)c5ccc(C#N)cc5)CC4)c23)cc1 | i | i | ? | nt | 3.9%
COc1ccc(C(=O)c2coc3ccc(OC(C)=O)cc23)cc1 | i | i | 12.6µM* | -1.0% | -13.2%
